Bioassay records (PubChem)
This is a sample that favours compounds with a hit; in the whole collection about 0.93% have one here.
CDC25B-CDK2 inh = human CDC25B-CDK2/CyclinA binding inhibition; P30305+P24941; HTRF CDC25B-CDK2/CyclinA binding, anti-His/anti-Flag; stronger effect = higher value; z-score (test concentration not listed); 94,000 compounds, 0.72% hits; in the data active = z-score above about 3.2
HIV TAR-Tat = HIV-1 TAR-Tat binding disruption. HIV-1 TAR RNA, Tat peptide displacement FRET; stronger effect = higher value. z-score (test concentration not listed). 100,000 compounds, 0.6% hits. AID 1259389; active = z-score of 3 or more in at least 2 runs
Starred values were filed as active, the others as inactive; nt = no result shown.

SMILES | CDC25B-CDK2 inh | HIV TAR-Tat
O=C1CCCc2oc3c(cc(NS(=O)(=O)c4ccc(Br)cc4)c4ccccc43)c21 | 0.83 | nt
CC1(C)CC(=O)C2=C(C1)NC1=C(C(=O)c3ccccc31)C2c1cccs1 (configuration not stated) | -0.39 | 0.71
Clc1ccc(/C=C/c2nn3c(-c4cccnc4)nnc3s2)cc1 | 2.48 | -1.55
Cn1c(=O)c2cc3cc(Cl)ccc3nc2c2c(=O)n(-c3ccccc3)c(=O)n(-c3ccccc3)c21 | -1.31 | nt
Cc1cc2nc(CSc3nnc(NC(=O)C(C)(C)C)s3)c(=O)[nH]c2cc1C | nt | -2.81
O=C(Nc1cccc(C(=O)Nc2ccc(S(=O)(=O)O)c3cc(S(=O)(=O)O)cc(S(=O)(=O)O)c23)c1)Nc1cccc(C(=O)Nc2ccc(S(=O)(=O)O)c3cc(S(=O)(=O)O)cc(S(=O)(=O)O)c23)c1 | 4.6* | nt
COc1ccc(C2Nc3cccc4cccc(c34)N2)cc1Br | 1.54 | 26.3*
Cc1cc(C(=O)C(=O)Nc2nnc(-c3ccco3)s2)c(C)n1-c1cccc(Cl)c1 | -0.62 | 8.57*
Nc1ccc(-c2nc3ccc(N)cc3s2)cc1 | -3.86 | 1.76
CCN1CCN(c2cc(NC3CCCCC3)c3c4c(onc24)-c2ccccc2C3=O)CC1 | -0.46 | 4.31*
O=S(=O)(c1ccccc1)N1CCN(Cc2ccc3c(c2)OCO3)CC1 | -0.65 | 1.22
CN(C)CCNC(=O)c1cc2c(=O)n(C)c3cc(Cl)ccc3c2s1 | -2.21 | nt
CC(Cc1ccco1)NC(=O)c1ccc(N2CCOc3ccccc32)s1 (configuration not stated) | -6.7 | 0.94
CCOC(=O)/C=C/C(=O)O | -0.92 | nt
Cc1c(C(=O)O)sc2ncnc(Nc3ccccc3F)c12 | nt | 21.4*
Oc1ccccc1-c1nc2cnccn2c1Nc1cccc(C(F)(F)F)c1 | 0.86 | nt
CC1=C(c2cccc(Br)c2)S(=O)(=O)N=C1Nc1ccc(F)cc1 | -1.73 | 0.9
CCN(CC)c1ccc2nnc(CCC(=O)NC(C)C)n2n1 | nt | 0.77
CC1CCCN(c2cc(NC(C)C)c3c4c(onc24)-c2ccccc2C3=O)C1 (configuration not stated) | -0.58 | 0.41
CCOCCCNC(=O)c1noc2c1CCc1sccc1-2 | nt | 0
O=C(CCc1nc2sc3c(c2c(=O)[nH]1)CCCCC3)NCCN1CCOCC1 | nt | 5.5*
CCCNC(=S)Nc1ccc(Cl)cc1 | -0.64 | nt
Cn1cnc2cc(NCc3ccco3)ccc21 | 16.8* | 0.29
Cc1ccc2c(C)nc(Nc3nc4c(c(=O)[nH]3)CCC4)nc2c1 | 10.3* | nt
O=C(C1COc2ccccc2O1)N1CCC(c2nc3ccccc3o2)CC1 (configuration not stated) | -0.72 | 2.42
SMILES | CDC25B-CDK2 inh | HIV TAR-Tat
CCOc1cc(CNc2ccc(O)cc2)cc(Br)c1OCc1cccs1 | -0.71 | -6.52
NC(=O)c1ccc2c(c1)CCN2S(=O)(=O)c1ccc(Br)cc1 | 0.43 | 1.74
Fc1ccc(Cn2cc3c(-c4ccc5c(c4)OCO5)nnc-3c3ccccc32)cc1 | -1.03 | 1.56
COc1ccc(N2COc3cc4c(cc3C2)OCO4)cc1 | -4.4 | nt
O=C(Cc1noc2ccccc12)N1CCN(c2ccccc2)CC1 | -0.71 | 1.12
Cc1ccc(OCCSc2nc3c(c(=O)[nH]2)CCC3)cc1 | -0.08 | 2.3
CCC1=Nc2cc(C(=O)NC(C)CC)ccc2Sc2ccccc21 (configuration not stated) | 2.37 | -0.04
Nc1ccc(-c2nc3cc4sc(-c5ccc(N)cc5)nc4cc3s2)cc1 | 4.5* | 35.5*
C(=C\c1nc2ccccc2n1CCOc1ccccc1)/c1ccco1 | 0.36 | -6.2
CC(C)(C)c1nnc2sc(/C=C/c3ccco3)nn12 | -1.53 | -2.21
CCCc1nn2c(=O)cc(CSc3nc(-c4ccco4)nc4cc(=O)[nH]n34)nc2s1 | nt | 0.67
CSc1ccc(C2C(C#N)=C(N)OC3=C2CCc2ccccc23)cc1 (configuration not stated) | 7.5* | nt
O=C(NCc1cccs1)C1CCN(c2ccc(F)cc2)C1=O (configuration not stated) | nt | 1.52
CCOC(=O)c1cc(-c2ccc(S(=O)(=O)NCC3CCCN3CC)s2)on1 (configuration not stated) | nt | 0.82
Nc1ccc2nn(-c3cccc(Cl)c3)nc2c1 | -0.74 | 3.99*
COc1cc(C2CC(=O)N3CN(Cc4ccco4)CSC3=C2C#N)ccc1O (configuration not stated) | 4.92* | -0.81
CC(Cc1ccc(O)c(O)c1)C(C)Cc1ccc(O)c(O)c1 (configuration not stated) | nt | 6.16*
C=CCc1ccccc1OCc1nc2ccc(Cl)cc2[nH]1 | 2.72 | 1.53
O=C(CN1C(=O)c2cccnc2Sc2ccccc21)NC1CC1 | nt | 1.01
CCC(C(=O)N1CCN(CC)CC1)n1sc2ccccc2c1=O (configuration not stated) | -2.31 | 1.64
NC(=O)CSc1nc(-c2ccccc2)nc2c1Cc1cc(Cl)ccc1O2 | -1.13 | -0.05
CC1CCCCN1S(=O)(=O)c1ccc(C(=O)Nc2ccccc2-c2nc3ccccc3o2)cc1 (configuration not stated) | -1.93 | nt
CCn1c[n+](CC(O)COc2ccccc2)c2cc(C)c(C)cc21 (configuration not stated) | 16* | 0.83
CN(C)c1ccc(CNc2n[nH]c(-c3ccco3)n2)cc1 | 14.9* | 3.08
CCN(Cc1cc2cc(C)ccc2[nH]c1=O)S(=O)(=O)c1ccc(C)cc1 | -2.46 | 0.92
SMILES | CDC25B-CDK2 inh | HIV TAR-Tat
O=C(NCc1cccs1)C1CCN(S(=O)(=O)c2ccc3[nH]ccc3c2)CC1 | nt | 0.8
O=C(Nc1cccc2nsnc12)c1cccc(-n2cnnc2)n1 | nt | 13.9*
Cc1cc2c(cc3c(SCC(=O)Nc4ccc(F)c(Cl)c4)nnc(C)n32)o1 | nt | 2.94
Cc1c(C(=O)O)sc2ncnc(NC3CCCC3)c12 | nt | 0.65
CC1CCN(C(=O)CSc2nc(-c3ccco3)nc3cc(=O)[nH]n23)CC1 | nt | 9.23*
COc1ccc(C2CC(c3c(O)n(C)c(=O)n(C)c3=O)=Nc3ccccc3S2)cc1OC (configuration not stated) | 19.9* | 2.33
Cc1ccc2c(=O)c(C(=O)c3ccc(Br)cc3)c[nH]c2n1 | nt | -8.47
Cc1ccc(SCc2cc(=O)n(-c3nc4ccccc4[nH]3)[nH]2)cc1 | nt | 0.53
CC(=O)c1ccc(NC(=S)NC(NC(=O)c2cccc(Cl)c2)C(Cl)(Cl)Cl)cc1 (configuration not stated) | 3.17* | nt
CN(CC(=O)N1CCc2ccccc2C1)S(=O)(=O)c1ccc2c(c1)CCCC(=O)N2 | nt | 0
Cn1c(/C=C/c2ccc3c(c2)OCO3)nc2ccccc2c1=O | 0.59 | 0.6
Cn1c(=O)sc2cc(NC(=O)Cn3c(=O)oc4ccccc43)ccc21 | 7.49* | 1.7
COc1ccc(CN2CCc3nc(N4CCN(c5ccc(F)cc5)CC4)ncc3C2)c(OC)c1 | nt | 0.07
COc1ccc(/C=C(\C#N)C(N)=S)cc1 | 1.55 | nt
O=C(CSCC(=O)Nc1cccc(C(F)(F)F)c1)Nc1ccccc1 | -1.51 | nt
COc1cccc(C2CC(=O)N3CN(C)CSC3=C2C#N)c1OC (configuration not stated) | 4.32* | -0.83
COc1ccccc1-c1csc2c1NC(=O)CC2c1ccc2c(c1)OCO2 (configuration not stated) | nt | 1.02
C=CCN(C(=O)CSc1nncn2c1cc1occc12)c1ccccc1 | nt | 1.36
CCOC(=O)Cn1c(=O)oc2cc(S(=O)(=O)N3CC(C)CC(C)C3)ccc21 (configuration not stated) | 0.25 | -2.71
CC(C)Cn1c(=O)c2ccccc2n2c(-c3cc(Cl)ccc3O)nnc12 | -0.96 | 2.26
O=C(O)c1cc2ncc(Br)cn2n1 | nt | 17.9*
Nc1c(C(=O)Nc2ccc(F)cc2)sc2nc(-c3ccncc3)ccc12 | -0.18 | 10.5*
